CendR NRP1 mod – NRP-1/CendR interaction modulation | FAM-RPARPAR peptide binding to NRP-1, fluorescence polarization | inhibition, % at 25 µM | 0.85% of 360,000 active;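 active means inhibition or corrected inhibition above about 18%, plus a signal ratio from 0.5 to 1.5, limit read from the data, passing the limit was not always enough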
TPT1 inhibitor – C. albicans TPT1 enzyme inhibition; 0.81% of 300,000 active; recombinant caTPT1, FP RNA substrate dephosphorylation; inhibition, % at 5 µM; AID 1962;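 active means inhibition above the mean of all tested compounds plus 3 SD, set per screening campaign, cut at about 24% in these data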
HNF4A DNA FP – change in binding of human HNF4 alpha to DNA; P41235; HNF4a-FITC DNA binding, fluorescence polarization, 1 h; activity change, % at 10 µM; 0.3% of 360,000 active; in the data active means activity change above about 30%, passing the limit was not always enough
Rpn11 block – inhibitors of human proteasome Rpn11; 0.59% of 360,000 active; inhibition, % at 20 µM; human 26S proteasome, Ub4-pepOG fluorescence polarization; 20S core pre-blocked with epoxomicin;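 active means inhibition at 20 µM, scaled to each plate's controls, above about 33%, limit read from the data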
Target sequence (O00487 whole entry, looked up): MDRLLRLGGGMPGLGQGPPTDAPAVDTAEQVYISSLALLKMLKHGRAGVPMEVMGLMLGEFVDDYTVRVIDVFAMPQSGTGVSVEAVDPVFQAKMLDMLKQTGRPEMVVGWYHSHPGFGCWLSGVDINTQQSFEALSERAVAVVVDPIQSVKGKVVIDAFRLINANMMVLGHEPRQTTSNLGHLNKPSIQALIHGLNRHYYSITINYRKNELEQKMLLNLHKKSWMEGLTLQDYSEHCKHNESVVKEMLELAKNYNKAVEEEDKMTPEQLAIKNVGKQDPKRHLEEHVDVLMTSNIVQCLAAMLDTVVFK
CTSL1 counter – counter-screen for PFM18AAP inhibitors: inhibitors of F. hepatica cathepsin L1 | recombinant F. hepatica cathepsin L1, Z-Leu-Arg-MCA fluorescence | inhibition, % at 5.96 µM | AID 1906 | 0.49% of 300,000 active;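 active means inhibition above the mean of all tested compounds plus 3 SD, set per screening campaign, cut at about 17% in these data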
PHOSPHO1 inh – inhibitors of human PHOSPHO1 phosphatase; AID 1565; 1.1% of 290,000 active; recombinant PHOSPHO1, absorbance phosphatase assay; inhibition, % at 13.3 µM; Q8TCT1; in the data active means inhibition above about 60%
Target sequence (Q8TCT1 whole entry, looked up): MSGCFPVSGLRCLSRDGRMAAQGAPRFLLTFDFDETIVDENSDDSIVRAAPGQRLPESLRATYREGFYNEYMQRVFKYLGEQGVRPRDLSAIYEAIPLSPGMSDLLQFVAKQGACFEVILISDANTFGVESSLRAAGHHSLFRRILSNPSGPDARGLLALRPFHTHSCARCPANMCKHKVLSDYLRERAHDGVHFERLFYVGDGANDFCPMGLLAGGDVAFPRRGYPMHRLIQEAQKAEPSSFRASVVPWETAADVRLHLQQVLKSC
Of the large screens only hits and unclear results are named; the others gave an inactive call. Hits are enriched below; roughly 3.3% of the tested compounds scored in any of these assays.

COc1ccc(Cc2c(N)nc(N)nc2N)cc1	none
CCCNC(=O)c1cc2c3ccccc3n(C)c2s1	none
Cc1cc(C)n(-c2ccc(C(=O)Nc3nnc(C4CC4)s3)cc2)n1	CendR NRP1 mod 26.0
COC(=O)c1cc(S(=O)(=O)NCC2CCN(CCc3ccc(OC)cc3)CC2)c[nH]1	none
COc1cc(/C=C/C(=O)O)cc(S(=O)(=O)Nc2ccc3[nH]c(=O)[nH]c3c2)c1OC	none
Oc1ccc(-c2n[nH]c(=S)n2Cc2ccco2)cc1	PHOSPHO1 inh 99.8
Cc1ccc(N2CCN(S(=O)(=O)c3nnc(NC(=O)c4ccco4)s3)CC2)cc1	none
CCCc1c(O)c2ccccc2[nH]c1=O	CendR NRP1 mod 26.0
Fc1ccc(C2=CC(c3ccco3)n3ncnc3N2)cc1 (centres undefined)	CendR NRP1 mod 37.7
COC(=O)c1cccc(Nc2cc(C)nc(-c3ccccc3O)n2)c1	none
COc1cc(OC)cc(-c2n[nH]c(=S)n2-c2cc(OC)ccc2OC)c1	PHOSPHO1 inh 82
COc1cc(C(=O)COC(=O)CNC(=O)C2CCCCC2)cc(OC)c1OC	CTSL1 counter 36
CCOC(=O)C1=C(c2cccc(Oc3ccccc3)c2)NC(=S)NC1C (centres undefined)	none
S=c1[nH]nc(C2CC2)n1Cc1ccco1	PHOSPHO1 inh 80.9
CCN1C(=O)[C@@H]2[C@@H](c3ccc(-c4cc(C(C)=O)cs4)cc3)N3CCC[C@@]3(C(=O)OC)[C@@H]2C1=O	CendR NRP1 mod 24.4 (no result: TPT1 inhibitor, CTSL1 counter, PHOSPHO1 inh)
O=C(CNC(=O)c1ccc(Oc2ccccc2)cc1)OC1CCCCC1=O (centres undefined)	CTSL1 counter 19.3
Cc1cc(C)n(-c2ccc(C(=O)NC(C)C)cc2)n1	none
CCN(CC)C(=O)C(=O)Nc1cc(C(F)(F)F)ccc1Cl	PHOSPHO1 inh 75
Cc1c(NS(=O)(=O)c2ccc(N(C)C3CCCCC3)c([N+](=O)[O-])c2)c(=O)n(-c2ccccc2)n1C	none
CC(C)CN1C(=O)NC(NC(=O)c2ccco2)(C(F)(F)F)C1=O (centres undefined)	HNF4A DNA FP 39
CCN1CCN(CCCNC(=O)CNC(=O)c2nn(-c3ccc(OC)cc3OC)c(=O)c3ccccc23)CC1	none
CSc1ccc(/C=C(\C#N)C(=O)NC2CCCCC2)cc1	none
O=C(N[C@@H](Cc1ccccc1)C(=O)N[C@@H](Cc1ccccc1)C(=O)O)OCc1ccccc1	none (no result: PHOSPHO1 inh)
O=C(Cc1ccccc1)NC(Nc1ccccc1)C(Cl)(Cl)Cl (centres undefined)	none
Cc1cccc(C)c1NC(=O)Nc1nc(CN(C)C)cs1	none (no result: TPT1 inhibitor, CTSL1 counter, PHOSPHO1 inh)
CC(NC(=O)/C(C#N)=C/c1ccco1)c1ccccc1 (centres undefined)	CTSL1 counter 36.1
O=C(Nc1nnc(C2CC2)s1)c1cccs1	CendR NRP1 mod 25.1
CC(=O)c1cc(Cl)ccc1OCC(=O)Nc1cccc(S(=O)(=O)N2CCCC2)c1	none (no result: TPT1 inhibitor, CTSL1 counter, PHOSPHO1 inh)
COc1ccc(Cc2nc3ccccc3n2CC(=O)N/N=C/c2ccc(C)cc2O)cc1OC	HNF4A DNA FP 39
NC(=O)C1CCN(c2nc(-c3ccc(F)cc3)cs2)CC1	none (no result: TPT1 inhibitor, CTSL1 counter, PHOSPHO1 inh)
CCNc1cc2oc(=O)c(CN3CCOCC3)c(C)c2cc1C	CendR NRP1 mod 24.9
Cc1cc(-c2nc3c4c5c(sc4[nH]c(=O)n3n2)CCC5)c(C)o1	PHOSPHO1 inh 80.2
NC(=S)N/N=C\c1ccc(-c2cccc(Cl)c2Cl)o1	CTSL1 counter 19, PHOSPHO1 inh 95
CN(CC(=O)Nc1ccccc1Cl)C(=O)C1CSC2(C)CCC(=O)N12 (centres undefined)	CendR NRP1 mod 21.4 (no result: TPT1 inhibitor, CTSL1 counter, PHOSPHO1 inh)
CC(C)[C@H]1C=C(C(=O)O)O[C@@H](OCCCCO)C1	CendR NRP1 mod 26
O=C(NN1C(=O)/C(=C/c2cc([N+](=O)[O-])ccc2O)SC1=S)c1ccccc1O	TPT1 inhibitor 53 (no result: CendR NRP1 mod, HNF4A DNA FP, Rpn11 block, PHOSPHO1 inh)
COc1cccc(C(=O)N2CCC[C@H]2C(=O)N2CCC[C@H]2C(=O)N[C@H](C)c2ccccc2)c1	none (no result: TPT1 inhibitor, Rpn11 block, CTSL1 counter, PHOSPHO1 inh)
O=C(Nc1ccccc1)c1cc2n(n1)C(C(F)(F)F)CC(C1CC1)N2 (centres undefined)	none
CCCc1nnc(NC(=O)CCCN2C(=O)c3ccccc3C2=O)s1	CendR NRP1 mod 29
CC(=O)N(Cc1cccnc1)c1cccc(-c2nc3ccccc3s2)c1	PHOSPHO1 inh 66
COc1cc(OC)cc(C(=O)Nc2ccccc2S(=O)(=O)N2CCCC2OC(C)=O)c1 (centres undefined)	CendR NRP1 mod 18.5
CCCCCCC(NC(=O)Cc1ccc2ccccc2c1)C(=O)O (centres undefined)	none (no result: TPT1 inhibitor, CTSL1 counter, PHOSPHO1 inh)
CC1CCCN(C2=C(Cl)C(=O)N(c3cccc(Cl)c3)C2=O)C1 (centres undefined)	none
C=CCn1ccc2c([N+](=O)[O-])cccc2c1=O	none
CO/N=C/CC(=O)c1cnc(-c2ccc(Cl)cc2)s1	CendR NRP1 mod 26
COc1ccc(NC(=O)C2(C)CCN2C(=O)C(C)C)cc1F (centres undefined)	none (no result: TPT1 inhibitor, CTSL1 counter, PHOSPHO1 inh)
Nc1ccccc1C(=O)NCC1(c2ccccc2)CCCC1	CTSL1 counter 18
CCOc1ccc(/C(O)=C2/C(=O)C(=O)N(CCCn3ccnc3)C2c2cccs2)cc1Cl (centres undefined)	none
CCN1C(=O)/C(=C2/C=Cc3ccccc3N2C)OC1=S	PHOSPHO1 inh 65 (not shown: Rpn11 block)
CC(C)(C)c1cc[n+](-c2[nH]c(=O)sc2/C=N/NC(=O)c2ccccc2[O-])cc1	CendR NRP1 mod 27.2
CC(Sc1nc(-c2ccccc2)cs1)C(=O)Nc1ccc(Cl)cn1 (centres undefined)	none
Nc1ccccc1N=c1ssnc1Cl	none (no result: TPT1 inhibitor, CTSL1 counter)
CCCn1[nH]cc(SC)c(=O)c1=O	none
COc1ccc(OC)c(S(=O)(=O)N2CCC(C(=O)NCCc3ccccc3)CC2)c1	none
O=C1SC(SCc2ccccc2)=N/C1=C\c1ccco1	none
CC(C)CCNC(=O)c1ccc(CSCc2cccc(F)c2)o1	none
CCOc1cc(C2NC(=O)NC(c3ccccc3)=C2C(C)=O)ccc1OCC(N)=O (centres undefined)	CendR NRP1 mod 47
NS(=O)(=O)c1ccc(CNC(=O)c2cc(=O)c3cc(Cl)ccc3o2)cc1	none
CC(Oc1ccccc1Cl)C(=O)N(Cc1ccco1)C1CCS(=O)(=O)C1 (centres undefined)	HNF4A DNA FP 31
O=C(NCC1CCCO1)c1nn2c(C(F)(F)F)cc(-c3cc(Br)cs3)nc2c1Br (centres undefined)	CendR NRP1 mod 35 (not shown: Rpn11 block)
COc1ccc(CNC(=O)[C@@H]2CC=C[C@@H]3CCN(Cc4ccc(Cl)c(Cl)c4)C(=O)[C@@H]32)cc1	CendR NRP1 mod 30.1 (no result: PHOSPHO1 inh)
O=C(NC1CCCCC1)C(C1CC1)n1c(=O)c(-c2ccccc2)nc2ccccc21 (centres undefined)	none (no result: TPT1 inhibitor, Rpn11 block, CTSL1 counter, PHOSPHO1 inh)
Cc1ccc(Cl)cc1NC(=O)CN1C(=O)COc2ccc(S(=O)(=O)N3CCOCC3)cc21	none
COc1ccc(C(=O)Nc2n[nH]c(-c3ccncc3)n2)cc1	CendR NRP1 mod 26
CCOC(=O)c1cnc(-c2ccccc2)nc1Oc1ccc(OC)cc1	CendR NRP1 mod 26.0
O=C(/C=C/c1ccc[nH]1)c1ccccc1	none
